Experimental data as given in PubChem BioAssay (NCI).
Compounds without any hit were thinned out: in the full panel of roughly 83,000, 20% have a hit.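 Note: values are percent growth. 100 is the growth of untreated cells, values between 100 and 0 indicate rising inhibition; between -100 and 0 indicates cell death.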 Active and inactive are the calls of the source. Rule for the calls: active = growth percent below 10; inactive = the rest.

Legend:
Experiment in all cases: NCI-60 one-dose screen, 48 h (100 = growth as untreated, 0 = no growth, -100 = all killed)
Details in all cases: 10 µM unless noted
DU-145 prostate = test system: DU-145 prostate
K-562 leukemia = test system: K-562 leukemia
MALME-3M melanoma = test system: MALME-3M melanoma
MDA-MB-231 breast = test system: MDA-MB-231 breast
RXF 393 renal = test system: RXF 393 renal
SF-268 CNS = test system: SF-268 CNS
SF-295 CNS = test system: SF-295 CNS
SF-539 CNS = test system: SF-539 CNS
UACC-257 melanoma = test system: UACC-257 melanoma
M14 melanoma = test system: M14 melanoma

Measured: growth

C=C(C=O)[C@@H]1CC[C@]2(C(=O)O)CC[C@]3(C)C(CC[C@@H]4[C@@](C)(CCC#N)[C@H](C(=C)C=O)CC[C@]43C)[C@@H]12 (stereo not given in full)
inactive: DU-145 prostate 43.2% | MDA-MB-231 breast 43.8% | RXF 393 renal 44% | SF-268 CNS 64.9% | SF-295 CNS 62.7% | SF-539 CNS 13.4% | UACC-257 melanoma 12.4% | M14 melanoma 13.2%
active: K-562 leukemia 4.17% | MALME-3M melanoma 5.28%

O=C(CSc1nnc(-c2ccc(Cl)cc2)n1-c1ccccc1)Nc1cccc(F)c1
inactive: DU-145 prostate 58.1% | K-562 leukemia 48% | MALME-3M melanoma 52.7% | MDA-MB-231 breast 27% | RXF 393 renal 25.6% | SF-268 CNS 56.2% | UACC-257 melanoma 85.9% | M14 melanoma 62.9%
active: SF-295 CNS 9.38% | SF-539 CNS -1.04%

COc1cc2oc(-c3cccc(NC(=O)[C@@H](N)C(C)C)c3)cc(=O)c2c(OC)c1OC
inactive: DU-145 prostate 105% | K-562 leukemia 105% | MALME-3M melanoma 110% | MDA-MB-231 breast 99.2% | RXF 393 renal 107% | SF-268 CNS 107% | SF-295 CNS 96.7% | SF-539 CNS 95.9% | UACC-257 melanoma 108% | M14 melanoma 111%

CC1(C)CC[C@]23CC[C@]4(C)[C@H](CC[C@@H]5[C@@]6(C)CC[C@H](N)C(C)(C)[C@@H]6CC[C@]54C)[C@H]2[C@H]1OC3
active: DU-145 prostate -25.2% | K-562 leukemia -31.2%
inactive: MALME-3M melanoma 109% | MDA-MB-231 breast 30.1% | RXF 393 renal 38.1% | SF-268 CNS 80.9% | SF-295 CNS 78% | SF-539 CNS 74.1% | UACC-257 melanoma 98.9% | M14 melanoma 82.8%

O=c1c2cc(-c3ccc(F)cc3F)ccc2n(O)c(=O)n1-c1cccc(C(F)(F)F)c1
active: K-562 leukemia 3.41% | MALME-3M melanoma -12.2% | MDA-MB-231 breast -10.3% | RXF 393 renal 3.38% | SF-295 CNS -11.2% | UACC-257 melanoma -8.3%
inactive: DU-145 prostate 25.5% | SF-268 CNS 17.4% | SF-539 CNS 21.1% | M14 melanoma 17.6%

CCOC(=O)c1cccc(NC2=C(Cl)C(=O)c3nc(C)ccc3C2=O)c1
inactive: DU-145 prostate 108% | K-562 leukemia 15.6% | MALME-3M melanoma 96.3% | MDA-MB-231 breast 89.8% | RXF 393 renal 97.8% | SF-268 CNS 96.2% | SF-295 CNS 113% | SF-539 CNS 104% | UACC-257 melanoma 82% | M14 melanoma 96.4%

CN1CCN(CCCCCC(=O)Nc2nc(-c3cccc(NS(=O)(=O)c4cccc5c(N(C)C)cccc45)c3)cs2)CC1
active: K-562 leukemia 7.02% | M14 melanoma -28.7%
inactive: DU-145 prostate 84.8% | MALME-3M melanoma 17.5% | MDA-MB-231 breast 68.8% | RXF 393 renal 50.9% | SF-268 CNS 90.9% | SF-295 CNS 35.6% | SF-539 CNS 58.2% | UACC-257 melanoma 42.7%

Cn1ncc2ncc(-c3ccc4ncc(C#N)c(N5CCc6cc(F)c(Cl)cc65)c4c3)cc21
inactive: DU-145 prostate 30% | K-562 leukemia 39.7% | MALME-3M melanoma 39.5% | MDA-MB-231 breast 26.7% | SF-268 CNS 49.7% | SF-295 CNS 22.9% | SF-539 CNS 27.1% | UACC-257 melanoma 54.9% | M14 melanoma 44.9%
active: RXF 393 renal -17.4%

COc1cc(C(C)=C(c2ccc(OCCN(C)C)cc2)c2ccc(OCCN(C)C)cc2)ccc1F
inactive: DU-145 prostate 102% | K-562 leukemia 93.3% | MALME-3M melanoma 92.6% | MDA-MB-231 breast 102% | RXF 393 renal 90.6% | SF-268 CNS 98.5% | SF-295 CNS 100% | SF-539 CNS 101% | UACC-257 melanoma 111% | M14 melanoma 110%

C=C1CCc2nc(SCC(=O)O)ccc2N1
inactive: DU-145 prostate 110% | K-562 leukemia 98.5% | MALME-3M melanoma 104% | MDA-MB-231 breast 105% | RXF 393 renal 94.1% | SF-268 CNS 103% | SF-295 CNS 104% | SF-539 CNS 101% | UACC-257 melanoma 105% | M14 melanoma 94.8%

O=C1/C(=C/C=C/c2ccco2)SC(=S)N1Cc1ccccc1
inactive: DU-145 prostate 93.8% | K-562 leukemia 71.2% | MALME-3M melanoma 87.2% | MDA-MB-231 breast 92.7% | RXF 393 renal 95.3% | SF-268 CNS 89.7% | SF-295 CNS 97% | SF-539 CNS 101% | UACC-257 melanoma 91.6% | M14 melanoma 92.1%

C[C@H](Nc1ncnc2ccc(-c3cnc(Cl)c(NS(C)(=O)=O)c3)cc12)c1ccccc1
active: DU-145 prostate -2.78% | MALME-3M melanoma -43.1% | MDA-MB-231 breast -17.1% | RXF 393 renal -54.5% | SF-268 CNS -3.03% | SF-295 CNS -25.6% | SF-539 CNS -42.8% | UACC-257 melanoma -18.4% | M14 melanoma -13.5%
inactive: K-562 leukemia 17.2%

Cc1ccc2c(n1)C(=O)C(Cl)=C(Nc1cccc(C)c1C)C2=O
active: DU-145 prostate -11% | K-562 leukemia -2.38% | MALME-3M melanoma -5.61% | MDA-MB-231 breast -1.12% | RXF 393 renal 7.14% | SF-268 CNS 2.79% | SF-295 CNS -52.6% | SF-539 CNS -55.9% | UACC-257 melanoma -77.5% | M14 melanoma -29.2%

O=C(CSc1nnc(-c2ccc(Cl)cc2)n1-c1ccccc1)Nc1ccccc1Cl
inactive: DU-145 prostate 68.4% | K-562 leukemia 67.1% | MALME-3M melanoma 79.2% | MDA-MB-231 breast 44.8% | RXF 393 renal 74% | SF-268 CNS 81.5% | SF-295 CNS 31.5% | SF-539 CNS 52.1% | UACC-257 melanoma 95.1% | M14 melanoma 78.2%

CSc1ccc(/C(=N/N=C(N)N)c2ccc(Cl)cc2)cc1
active: DU-145 prostate 9.65% | K-562 leukemia 1.76% | MDA-MB-231 breast 7.57% | SF-295 CNS 8.73% | SF-539 CNS -10.3% | M14 melanoma -90.9%
inactive: MALME-3M melanoma 22.5% | RXF 393 renal 16.5% | SF-268 CNS 19.3% | UACC-257 melanoma 57.8%

CCCCCC[n+]1ccc(SCC(=O)n2ccc3ccccc32)c2ccccc21
inactive: DU-145 prostate 94.1% | K-562 leukemia 51.7% | MALME-3M melanoma 91.4% | MDA-MB-231 breast 89.5% | RXF 393 renal 113% | SF-268 CNS 101% | SF-295 CNS 82.2% | SF-539 CNS 96.3% | UACC-257 melanoma 100% | M14 melanoma 89%

Brc1cccc(-c2cc(-c3cnc4c(c3)OCCO4)n[nH]2)c1
inactive: DU-145 prostate 70.4% | K-562 leukemia 16.6% | MALME-3M melanoma 37% | MDA-MB-231 breast 68.8% | RXF 393 renal 47.9% | SF-268 CNS 76.5% | SF-295 CNS 51.5% | SF-539 CNS 47.6% | UACC-257 melanoma 73.2% | M14 melanoma 27.1%

Cc1[nH]c(C(=O)Nc2ccccc2OCc2cccc(C(=O)NC3CCCNC3)c2)c(Cl)c1Cl (stereo not given)
inactive: SF-268 CNS 25.1% | UACC-257 melanoma 94.6%
active: DU-145 prostate -89% | K-562 leukemia -38.9% | MALME-3M melanoma -68.4% | MDA-MB-231 breast -68% | RXF 393 renal -69.4% | SF-295 CNS -87.9% | SF-539 CNS -84.6% | M14 melanoma -87%

C#CCn1cc(/C=N/Nc2nc(-c3ccc(Br)cc3)cs2)c2ccccc21
inactive: DU-145 prostate 114% | K-562 leukemia 110% | MALME-3M melanoma 100% | MDA-MB-231 breast 95.8% | RXF 393 renal 105% | SF-268 CNS 108% | SF-295 CNS 97.6% | SF-539 CNS 93% | UACC-257 melanoma 105% | M14 melanoma 93.9%

Cc1ccc(NC(=O)Nc2nc3ccc([N+](=O)[O-])cc3s2)cc1
inactive: DU-145 prostate 17.9% | K-562 leukemia 10.7% | SF-268 CNS 10.8% | SF-539 CNS 14%
active: MALME-3M melanoma -19.2% | MDA-MB-231 breast 2.83% | RXF 393 renal -12.1% | SF-295 CNS 0.916% | UACC-257 melanoma -12.5% | M14 melanoma 7.25%

CNC(=O)c1cc(-n2ccc3cc(NC(=O)Nc4ccc(N5CCN(C)CC5)c(C(F)(F)F)c4)ccc32)ccn1
active: K-562 leukemia -53.3% | MALME-3M melanoma 2.37% | RXF 393 renal -27.7% | SF-295 CNS -47.2% | SF-539 CNS 1.48%
inactive: DU-145 prostate 86.5% | MDA-MB-231 breast 61.5% | SF-268 CNS 83.4% | UACC-257 melanoma 72.2% | M14 melanoma 59%

O=C(Nc1ccc(N=Cc2c(O)[nH]c3ccccc23)cc1)Nc1ccc(S(=O)(=O)Nc2ncccn2)cc1
inactive: DU-145 prostate 110% | K-562 leukemia 98% | MALME-3M melanoma 112% | MDA-MB-231 breast 107% | RXF 393 renal 122% | SF-268 CNS 109% | SF-295 CNS 101% | SF-539 CNS 105% | UACC-257 melanoma 103% | M14 melanoma 104%

CNC(=O)Nc1ccc(Nc2cc(-c3ccc(-n4cccn4)cc3)[nH]n2)c(C)c1
inactive: DU-145 prostate 105% | K-562 leukemia 95.5% | MALME-3M melanoma 125% | MDA-MB-231 breast 123% | RXF 393 renal 141% | SF-268 CNS 103% | SF-295 CNS 109% | SF-539 CNS 98.7% | UACC-257 melanoma 115% | M14 melanoma 126%

Cn1c2nc3ccccc3c-2cc2ccccc21
inactive: DU-145 prostate 30.9% | K-562 leukemia 21.1% | MALME-3M melanoma 36.6% | MDA-MB-231 breast 36.1% | RXF 393 renal 43.3% | SF-268 CNS 57.3% | SF-295 CNS 39.6% | SF-539 CNS 39.1% | UACC-257 melanoma 49.2% | M14 melanoma 48.3%

CC[C@]12C=CCN3CC[C@]4(C(=C(C(=O)OC)C1)Nc1cc5c(cc14)[C@@H]1[C@H](O5)[C@@H](O)[C@@]4(CC)CC(C(=O)OC)=C5Nc6cc(O)ccc6[C@@]56CCN1C46)C32 (stereo not given in full)
active: K-562 leukemia 3.36% | RXF 393 renal -40.2% | SF-268 CNS 6.98% | SF-295 CNS 8.14% | SF-539 CNS 4.2%
inactive: DU-145 prostate 22% | MALME-3M melanoma 19.3% | MDA-MB-231 breast 21% | UACC-257 melanoma 21.8% | M14 melanoma 15.7%

CN1CCN(CCNc2nc(-c3cccc(NS(=O)(=O)c4cccc5c(N(C)C)cccc45)c3)cs2)CC1
inactive: DU-145 prostate 81.8% | K-562 leukemia 10.6% | MALME-3M melanoma 44% | MDA-MB-231 breast 64.8% | RXF 393 renal 61.6% | SF-268 CNS 82.7% | SF-295 CNS 42.6% | SF-539 CNS 68.1% | UACC-257 melanoma 53.9% | M14 melanoma 62.9%
